According to the supplement of paper PMC4840960:

tested on: E18 rat cortical neuron-glia co-culture; experiment: myelination (MBP fiber length per Olig2+ nucleus), % of 1 µM DAPT response (DMSO = 0) (% of DAPT); higher = more myelination, active = 50 or more; settings: 1 µM; treatment time: 8 days (DIV5-DIV13)
Outline: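 Library compounds at 1 or 5 µM in myelination medium were applied from DIV5 to DIV13 to papain-dissociated E18 rat cortical co-cultures seeded at 20,000 cells/well on poly-d-lysine/laminin 96-well plates. Fixed cells (4 % paraformaldehyde) were immunostained for MBP and Olig2 with DAPI, and four 10X fields were analysed in each duplicate well. Continuous straight MBP fiber length per Olig2+ nucleus was set to 0 for 0.1 % DMSO and to 100 for a 1 µM positive control.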

myelination, inactive:
NC1CCN(c2nc3c(cc2F)c(=O)c(C(=O)O)cn3-c2ccc(F)cc2F)C1 (centres undefined) [Tosufloxacin] -12.3, COc1cc2c(cc1OC)C(=O)C(CC1CCN(Cc3ccccc3)CC1)C2 (centres undefined) [Donepezil] -20.8, CCCCN1CCCC1CNC(=O)c1cc(C#N)c2ccccc2c1OC (centres undefined) [Nafadotride] -15, NNC(=O)c1ccncc1 [Isoniazid] -1.03, O=C1c2cccc3c2[C@H](CCC3)CN1[C@@H]1CN2CCC1CC2 [Palonosetron] -11.1, C=C1/C(=C\C=C2/CCC[C@]3(C)[C@@H]([C@H](C)CCCC(C)(C)O)CC[C@@H]23)C[C@@H](O)C[C@@H]1O [Calcitriol] -11.1, CCCCNc1cc(C(=O)O)cc(S(N)(=O)=O)c1Oc1ccccc1 [Bumetanide] -8.01, CO[C@H]1/C=C/O[C@@]2(C)Oc3c(C)c(O)c4c(c3C2=O)C2=NC3(CCN(CC(C)C)CC3)NC2=C(NC(=O)/C(C)=C\C=C\[C@H](C)[C@H](O)[C@@H](C)[C@@H](O)[C@@H](C)[C@H](OC(C)=O)[C@@H]1C)C4=O [Rifabutin] -2.92, CCC(=O)NS(=O)(=O)c1ccc(-c2c(-c3ccccc3)noc2C)cc1 [Parecoxib] -22.9, CC(=O)NS(=O)(=O)c1ccc(N)cc1 [Sulfacetamide] -10.6, CCN(CC)CCNC(=O)c1ccc(N)cc1 [Procainamide] -8.23, CN1C(C(=O)Nc2ccccn2)=C(O)c2ccccc2S1(=O)=O [Piroxicam] -10.9, c1ccc2[nH]c(-c3cscn3)nc2c1 [Thiabendazole] 0.461, Nc1c2c(nc3c1CCC3)CCCC2 [Amiridine] -26.8, CC(N/C(=N\C#N)Nc1ccncc1)C(C)(C)C (centres undefined) [Pinacidil] 2.9, CN(C)CCc1c[nH]c2ccc(Cn3cncn3)cc12 [Rizatriptan] -15, C[C@H]1C[C@@H]2[C@H]([C@@H](O)C[C@@]3(C)[C@H]2CC[C@]3(O)C(=O)CO)[C@@]2(C)C=CC(=O)C=C12 [Methylprednisolone] -0.665, C/C(=C\C(=O)OCCCCCCCCC(=O)O)C[C@@H]1OC[C@H](C[C@@H]2O[C@H]2[C@@H](C)[C@H](C)O)[C@@H](O)[C@H]1O [Mupirocin] -12.7, NS(=O)(=O)c1cc(C2(O)NC(=O)c3ccccc32)ccc1Cl (centres undefined) [Chlorthalidone] 18.9, N=C(N)N [Guanidine] -7.42, CC(C)Cc1ccc(C(C)C(=O)O)cc1 (centres undefined) [Ibuprofen] -7.57, CN1CCc2cc(Cl)c(O)cc2C(c2ccccc2)C1 (centres undefined) -8.8, Cc1nccn1CC1CCc2c(c3ccccc3n2C)C1=O (centres undefined) [Ondansetron] -25.6, Nc1nc2ccc(OC(F)(F)F)cc2s1 [Riluzole] -26.1, COc1cc(C)c(/C=C/C(C)=C/C=C/C(C)=C/C(=O)O)c(C)c1C [Acitretin] 0.3, CCCNC(=O)NS(=O)(=O)c1ccc(Cl)cc1 [Chlorpropamide] -30.5, CC(=O)OCC(=O)[C@@]12OC3(CCCC3)O[C@@H]1C[C@H]1[C@@H]3CCC4=CC(=O)C=C[C@]4(C)[C@@]3(F)[C@@H](O)C[C@@]12C [Amcinonide] -11.8, CN(CCO)CC(O)Cn1cnc2c1c(=O)n(C)c(=O)n2C (centres undefined) [Jupal] -7.05, O=C(O)/C=C/c1ccc(Cn2ccnc2)cc1 [Ozagrel] -6.75, CCC(C)(C)C(=O)O[C@H]1C[C@@H](C)C=C2C=C[C@H](C)[C@H](CC[C@@H]3C[C@@H](O)CC(=O)O3)[C@H]21 [Simvastatin] -17.5, CC1Cc2ccccc2N1NC(=O)c1ccc(Cl)c(S(N)(=O)=O)c1 (centres undefined) [Indapamide] -4.93, CCN(CC)CCOC(=O)c1ccc(N)cc1 [Procaine] 6.68, CC1(C)O[C@@H]2C[C@H]3[C@@H]4CCC5=CC(=O)C=C[C@]5(C)[C@@]4(F)[C@@H](O)C[C@]3(C)[C@]2(C(=O)CO)O1 [Triamcinolone Acetonide] 5.47, CCCC(=O)Nc1ccc(OCC(O)CNC(C)C)c(C(C)=O)c1 (centres undefined) [Acebutolol] -40.3, CC(=O)OCC(=O)NCCCOc1cccc(CN2CCCCC2)c1 [Roxatidine acetate] -10.7, CCOC(=O)[C@H](CCc1ccccc1)N[C@@H](C)C(=O)N1[C@H](C(=O)O)C[C@@H]2CCC[C@@H]21 [Ramipril] -11.2, CN(C)CCOC(C)(c1ccccc1)c1ccccn1 (centres undefined) [Doxylamine] -13.6, CCn1cc(C(=O)O)c(=O)c2ccc(C)nc21 [Nalidixic Acid] -2.25, C#C[C@]1(O)CC[C@H]2[C@@H]3CCC4=Cc5oncc5C[C@]4(C)[C@H]3CC[C@@]21C [Danazol] -20.4
